Assay outcomes as filed in PubChem BioAssay.
Tau fluor counter: counter-screen for tau fibril formation inhibitors. Potency, µM (titrated, usually from 57.7 µM), for the others: top-dose activity change, negative = decrease. AID 1463. hit rate 0.93% among 280,000. tau K18 P301L Alexa594 fluorescence, heparin fibrillization; further: nearly all actives have a fitted effect of over 55% in size
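Human tau K18 P301L (15 uM unlabeled, 0.24 uM Alexa 594-labeled) in 100 mM sodium acetate pH 7 with 20 uM heparin, 6 hr at 37 C. ThT 30 uM added, 1 hr ambient; Alexa 594 FP and total fluorescence read at 555/632 nm.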
Tau ThT inhib: blocks human tau fibril formation measured by thioflavin T; P10636; recombinant tau K18 P301L (four-repeat tau fragment), heparin-induced fibrillization, ThT fluorescence; Potency, µM (highest dose often 57.4 µM), for inactives: at the highest dose activity, negative = inhibition, most hits filed as inhibitors; hit rate 2.1% among 270,000; AID 1460; further: nearly all actives have a fitted effect of over 55% in size
Target sequence (P10636 561-689 P618L limits assumed): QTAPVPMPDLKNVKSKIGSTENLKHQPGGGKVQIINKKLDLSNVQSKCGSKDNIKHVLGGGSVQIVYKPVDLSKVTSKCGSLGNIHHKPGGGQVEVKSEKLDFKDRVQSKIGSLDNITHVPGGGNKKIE
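Tau K18 P301L fragment (15 uM unlabeled plus 0.24 uM Alexa 594-labeled) in 100 mM sodium acetate pH 7 with compound, fibrillization induced by 20 uM heparin for 6 hr at 37 C. Thioflavin T (30 uM) added, fluorescence read after 1 hr (ex 450, em 510 nm).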
VDR inh: blocks the human vitamin D receptor | hit rate 0.93% among 400,000 | Potency, µM, without a hit: max response, negative = inhibition, usual class: inhibitors | AID 504847 | P11473 | VDR-SRC2-3 peptide fluorescence polarization, 2 h
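Two reagent solutions held at 4 deg C in the dark were dispensed, compounds pinned at 23 nl, and the mixture incubated 2 h at room temperature. Read-out: fluorescence polarization of VDR–SRC2-3 peptide binding.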
Sfp PPTase inh: blocks B. subtilis Sfp PPTase activity | Q9F4F7 | Biochemical Sfp PPTase activity, qHTS | Potency, µM, for inactives: largest response in the series, negative = inhibition, usual class: inhibitors | hit rate 3.5% among 310,000;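 further: the enzyme is Sfp with the accession as filed and its product quenches rhodamine fluorescence; 0% = enzyme reaction without inhibitor and -100% = no enzyme wells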
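With Hepes-Na pH 7.6 buffer containing 10 mM MgCl2, Sfp (15 nM) modified BHQ-2-YbbR (12.5 uM) using rhodamine-CoA (5 uM). Two reads 30 minutes apart at 525/598 nm yielded each well's rate.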
Tau fibril FP: inhibitors of human tau fibril formation. Potency, µM (highest dose often 57.7 µM), for inactives: at the highest dose activity, negative = inhibition, usual class: inhibitors. hit rate 0.39% among 280,000. K18 P301L tau heparin fibrillization, Alexa594 FP, 6 h. AID 1468; further: nearly all actives have a fitted effect of over 55% in size
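FP of Alexa 594-tau after heparin (20 uM) induction. Substrate: human K18 P301L, 15 uM unlabeled, 0.24 uM labeled. Buffer 100 mM sodium acetate pH 7. 6 hr, 37 C.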
PLK1 PBD inh: inhibitors of human PLK1 polo-box domain binding | P53350 | Plk1 PBD binding of FITC phosphopeptide, fluorescence polarization | Potency, µM, for inactives: max response, negative = inhibition, usual class: inhibitors | hit rate 2.8% among 360,000 | AID 720504; further: series mostly up to about 57 µM; nearly all actives have a fitted effect of over 65% in size
Target sequence (P53350 whole entry, looked up, the tested form may be a part): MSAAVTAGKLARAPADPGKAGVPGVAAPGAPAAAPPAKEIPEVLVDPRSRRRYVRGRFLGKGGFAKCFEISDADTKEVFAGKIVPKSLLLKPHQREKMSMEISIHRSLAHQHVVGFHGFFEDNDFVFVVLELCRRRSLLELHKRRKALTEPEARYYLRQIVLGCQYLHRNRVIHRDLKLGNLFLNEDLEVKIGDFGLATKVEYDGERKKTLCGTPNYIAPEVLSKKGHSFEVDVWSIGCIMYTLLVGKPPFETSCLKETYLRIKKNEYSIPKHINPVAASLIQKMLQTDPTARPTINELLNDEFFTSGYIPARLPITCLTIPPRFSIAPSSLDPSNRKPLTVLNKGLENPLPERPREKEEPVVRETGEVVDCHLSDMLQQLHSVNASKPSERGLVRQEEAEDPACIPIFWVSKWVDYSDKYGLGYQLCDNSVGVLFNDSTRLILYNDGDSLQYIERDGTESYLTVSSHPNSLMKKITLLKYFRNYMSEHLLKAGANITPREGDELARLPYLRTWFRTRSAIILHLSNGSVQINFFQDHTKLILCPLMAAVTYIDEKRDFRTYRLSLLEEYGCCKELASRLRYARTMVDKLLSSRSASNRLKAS
Active calls of the source: *; u = inconclusive; x = no result shown; [ ] = another dose, or the depositor's remark. This is a sample that favours compounds with a hit; in the whole collection about 6% have one here. The call rests on the fitted dose curve; in most records, active means well fitted curve in the direction sought with a large enough effect; inconclusive means small, poorly fitted or top-dose-only effect, or another doubt; inactive means no such curve, though single readings can be large; an effect the other way counts as inactive or inconclusive. Unless noted, on the % scale 0 is the no-effect control and ±100 the full control effect; potency means the concentration at half of the fitted maximal effect.

SMILES	Tau fluor counter	Tau ThT inhib	VDR inh	Sfp PPTase inh	Tau fibril FP	PLK1 PBD inh
COc1ccc(-c2nc3cnc(N(C)C)nc3n(CCC#N)c2=O)cc1	x	x	0%	17%	x	x
CCOC(=O)C1(C#N)Cc2ccccc2C1	x	x	-2%	x	x	2%
COC(=O)c1cc(S(=O)(=O)N2CCN(c3ccccc3F)CC2)c[nH]1	x	x	-5%	12%	x	-14%
CN(Cc1ccc(Cl)cc1)C(=O)c1ccccc1SCC(=O)N1CCCC1	x	x	0%	x	x	-20%
NC(=O)CSCc1nc2ccccc2s1	-9%	-13%	16%	56µM*	0%	u
CC(C)(C)C1CCC2(CC1)C(C#N)=C(SCC(=O)Nc1ccccc1)NC(=O)C2C#N (stereo not drawn)	u	6%	4%	33%	22µM*	-28%
COc1ccc(-c2csc(NC(=O)CSc3nc(C)nc4sc(C(=O)O)c(C)c34)n2)cc1	-2%	u	31%	-4%	6%	19µM*
Cc1ccc2nc(SCC(=O)c3ccc4c(c3)OCO4)[nH]c2c1	-14%	u	4%	45µM*	0%	-14%
C/C(=N\Nc1ncc(Cl)cc1Cl)c1ccc(C#N)cc1	-3%	u	-3%	11%	-13%	2%
CCc1ccc(NC(=O)[C@H](NC(=O)[C@@H]2Cc3ccccc3CN2)c2ccccc2)cc1	x	x	-14%	-23%	x	30µM*
O=C(CSc1n[nH]c(-c2ccco2)n1)Nc1ccc(Br)cc1	x	x	-15%	21%	x	27µM*
Cc1cn2c(=O)c(S(=O)(=O)NCCc3ccccc3)c(C)nc2s1	-1%	-2%	8%	x	2%	x
O=C(CSc1ccc([N+](=O)[O-])cc1)NNC(=O)c1ccccc1F	x	x	-11%	1%	x	9.5µM*
O=S(=O)(c1ccc(C2=CSC3=NCCN23)cc1)N1CCOCC1	-4%	-15%	12%	56µM*	-14%	-21%
Cc1nc(NC(=O)CCc2ccccc2)sc1C	x	x	89µM*	40µM*	x	15µM*
Cc1ccc(C)c(N2CCN(CCCNC(=O)c3ccc4nc(N5CCCCC5)sc4c3)CC2)c1	-29%	u	0%	x	-8%	x
CO[C@@H]1COC(=O)[C@H]2CCCN2C(=O)[C@@H](C)COC(=O)CCC[C@H]1C	-18%[11.6 µM]	-17%[11.5 µM]	x	26%	-3%[11.6 µM]	x
CC1(C(=O)NCc2ccccc2)CSCC(=O)N1Cc1cccc(C(F)(F)F)c1 (stereo not drawn)	x	x	x	x	x	-4%
CCN1C(=O)[C@H]2[C@H]3CN=C(SCc4ccc(C)cc4)N3[C@@](Cc3ccccc3)(C(=O)OC)[C@H]2C1=O	x	x	-9%	x	x	-14%
COc1ccc(OC)c(NC(=O)CSc2nccn2-c2cc(C)cc(C)c2)c1	-23%	-8%	13%	x	6%	x
CC(C)(C)c1ccc(S(=O)(=O)NC(=O)C2(C)CCN2C(=O)C2CC2)cc1 (stereo not drawn)	x	x	x	x	x	0%
COC(=O)c1ccccc1NC1CC(=O)N(c2c(C)cccc2C)C1=O (stereo not drawn)	-14%	-15%	0%	28µM*	4%	-9%
O=C(Nc1nc2ccccc2s1)c1cc(-c2ccco2)nc2ccccc12	-29%	u	u	45µM*	-3%	-22%
Cc1cccc(OCC(=O)NC(Cc2c[nH]c3ccccc23)C(=O)O)c1C (stereo not drawn)	-9%	u	8%	50µM*	2%	-25%
Cc1ccc(N=Nc2ccc3ccccc3c2O)cc1	x	x	10%	-4%	x	u
SMILES	Tau fluor counter	Tau ThT inhib	VDR inh	Sfp PPTase inh	Tau fibril FP	PLK1 PBD inh
c1ccc(-c2nc3nc4ccccc4nc3n2Cc2ccco2)cc1	-10%	u	-27%	10µM*	-5%	-14%
NS(=O)(=O)c1ccc(NC(=S)N2CCN(c3cccc(Cl)c3)CC2)cc1	-16%	u	-26%	13µM*	1%	17µM*
CCOC(=O)c1ccc(NC(=O)C2=C(C)C(=O)OC23CCN(C(C)C)CC3)cc1	2%	0%	-5%	x	3%	x
O=C(Nc1ccc(N2CCOCC2)cc1)c1ccc(Cl)c(S(=O)(=O)N2CCCCC2)c1	x	x	9%	x	x	-3%
COC(=O)C1=C(C(=O)OC)[C@@H]2N(C)c3ccccc3[C@@]23C[C@@H](CO)N(C(=O)c2ccco2)C3=N1	-3%[11.6 µM]	2%[11.5 µM]	x	10%	-3%[11.6 µM]	x
CCCCNC(=O)c1sc(=S)n(-c2ccccc2OC)c1N	-6%	-10%	-3%	45µM*	3%	27µM*
Cc1cccc(N=C2NC(=O)/C(=C/C=C/c3ccco3)S2)c1C	u	16µM*	u	40µM*	u	15µM*
S=C(NCc1ccc2[nH]c3c(c2c1)CCCC3)Nc1ccccc1	13µM*[quencher]	u	-12%	5%	12%	-1%
O=C(NNc1ccccc1)OCc1ccccc1	x	x	x	x	x	-9%
Cc1cc(C)c(S(=O)(=O)NCC(c2ccc(N(C)C)cc2)N2CCc3ccccc32)c(C)c1 (stereo not drawn)	u	u	-8%	x	7%	x
COc1ccc(CCNC(=O)CCCOc2ccc(C)cc2)cc1OC	-1%	u	50µM*	-9%	7%	24µM*
COc1cc(/C=N\Nc2ccc([N+](=O)[O-])cc2)ccc1OCC(=O)Nc1ccc(C)c(C)c1	7.1µM*[quencher]	1.6µM*	-14%	-25%	2%	14%
CC(=O)c1cccc(NC(=O)CC2S/C(=N/N=C/c3ccccc3)NC2=O)c1 (stereo not drawn)	-4%	0%	-13%	-12%	8%	-4%
O=C(O)CC1S/C(=N/N=C/C=C/c2ccccc2[N+](=O)[O-])NC1=O (stereo not drawn)	-6%	-15%	-25%	4%	4%	-7%
CC(=O)Nc1ccc(N=Nc2ccc(O)cc2)cc1	-25%	7.9µM*	12%	12%	4%	7%
Cc1ccc(CSc2ncc(Cl)c(C(=O)NCc3ccccc3)n2)cc1	2%	9%	6%	x	-11%	x
COc1ccc(C(=O)N2CCC3(CCCN(c4ncccn4)C3)CC2)cc1	x	x	6%	-6%	x	x
CCN(Cc1ccccc1)C(=O)c1cc2c(=O)[nH]c3ccc(C)cc3c2s1	-6%	0%	-2%	x	-13%	x
CC1=C(C(=O)c2ccccc2)C(c2ccc(OC(F)F)cc2)NC(=S)N1 (stereo not drawn)	-4%	0%	u	0%	-7%	24µM*
CC(NS(=O)(=O)c1ccc2c(c1)CC(C)N2C(=O)C1CC1)c1ccccc1 (stereo not drawn)	x	x	-23%	4%	x	-5%
Fc1ccc(Nc2nc(SCc3cccc(F)c3)nc3ccccc23)cc1	u	29%	11%	x	14µM*	x
Cc1ccc(N2CC(NC(=O)c3ccc(S(=O)(=O)N4CCCC4)cc3)CC2=O)cc1 (stereo not drawn)	-7%	-8%	-5%	x	-9%	x
